Screen size: about 200,000 compounds; about 15 (0.007%) were called active. The list comes from a sample in which actives are over-represented; it also holds similar structures and randomly drawn compounds. Values without a mark were called inactive. Rule as the data show it: active = displacement above about 50%; inactive = the rest.
Each compound was assayed against E3 ubiquitin-protein ligase XIAP (Homo sapiens) (UniProt P98170) (assay: small molecules displacing peptide from XIAP – biochemical, IAP family, fluorescence polarization (AID 1018)). Conditions: XIAP BIR domain, at 20 µM, hits give high values.
Sequence of E3 ubiquitin-protein ligase XIAP (Homo sapiens) (P98170 whole entry, looked up, the tested form may be a part): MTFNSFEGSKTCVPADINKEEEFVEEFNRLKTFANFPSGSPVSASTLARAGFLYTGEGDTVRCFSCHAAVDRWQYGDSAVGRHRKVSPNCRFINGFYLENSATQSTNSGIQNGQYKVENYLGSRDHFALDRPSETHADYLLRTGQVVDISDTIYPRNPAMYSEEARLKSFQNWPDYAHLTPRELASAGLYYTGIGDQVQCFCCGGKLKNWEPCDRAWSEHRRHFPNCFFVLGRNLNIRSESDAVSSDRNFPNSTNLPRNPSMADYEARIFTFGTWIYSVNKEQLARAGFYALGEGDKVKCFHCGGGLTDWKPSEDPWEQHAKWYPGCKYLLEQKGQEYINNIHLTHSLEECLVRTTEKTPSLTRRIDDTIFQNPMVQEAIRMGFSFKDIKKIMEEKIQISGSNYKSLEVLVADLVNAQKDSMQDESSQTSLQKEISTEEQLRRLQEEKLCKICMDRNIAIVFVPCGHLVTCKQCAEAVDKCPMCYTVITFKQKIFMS
Work on `CCCCCSc1cc(OC)c(CCN(C)C)cc1OC` yielded a displacement of -2.2%. For `CN1C(=O)N(C)C(=O)C2(Cc3cc(N)ccc3N3CCN(c4ccccc4F)CC32)C1=O` (stereo not given), the displacement was 55.4% (active). For `CN1C(=O)NC(=O)[C@]2(Cc3ccccc3N3CCN(c4ccccc4)CC32)C1=O` (stereo not given in full), the displacement was -2.4%. For `CN1C(=O)N(C)C(=O)C2(Cc3ccccc3N3CCOCC32)C1=O` (stereo not given), the displacement was -5.1%. For `Cc1ccc(-c2nc3ccccc3c(=O)n2-c2ccccn2)cc1`, the displacement was -3%.
